# Data: PubChem BioAssay (NCATS)
# Inconclusive results are not listed. Entries that show only a call come without a potency. The source made the active and inactive calls. Unless noted, the call rests on the fitted dose curve.
# Columns and labels:
# [1] = A High-Content qHTS Against Drug Library for the Identification of Small Molecules that Inhibit DYT1 Early Onset Primary Dystonia-Associated Cell Pathology (AID 1645839)
# Method in brief: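 High-content imaging quantified EGFP-TorsinA mislocalization in HEK293-derived cells inducibly expressing DYT1 mutant torsinA, after 48 h exposure to compound given together with tetracycline induction. Cell count served as a toxicity channel alongside %pathology.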
# [2] = target: Cytochrome P450 2D6 (Homo sapiens) (UniProt P10635); assay: Cytochrome P450 family 2 subfamily D member 6 (CYP2D6) small molecule antagonists: luciferase biochemical (cell-free) qHTS assay (AID 1645840; active means well fitted curve in the direction sought with a large enough effect in the repeat runs; an effect the other way counts as inactive or inconclusive; further: nearly all actives have a fitted effect of over 55% in size; further: potency means the concentration at half of the fitted maximal effect)
# Cytochrome P450 2D6 (Homo sapiens), sequence (P10635 whole entry, looked up): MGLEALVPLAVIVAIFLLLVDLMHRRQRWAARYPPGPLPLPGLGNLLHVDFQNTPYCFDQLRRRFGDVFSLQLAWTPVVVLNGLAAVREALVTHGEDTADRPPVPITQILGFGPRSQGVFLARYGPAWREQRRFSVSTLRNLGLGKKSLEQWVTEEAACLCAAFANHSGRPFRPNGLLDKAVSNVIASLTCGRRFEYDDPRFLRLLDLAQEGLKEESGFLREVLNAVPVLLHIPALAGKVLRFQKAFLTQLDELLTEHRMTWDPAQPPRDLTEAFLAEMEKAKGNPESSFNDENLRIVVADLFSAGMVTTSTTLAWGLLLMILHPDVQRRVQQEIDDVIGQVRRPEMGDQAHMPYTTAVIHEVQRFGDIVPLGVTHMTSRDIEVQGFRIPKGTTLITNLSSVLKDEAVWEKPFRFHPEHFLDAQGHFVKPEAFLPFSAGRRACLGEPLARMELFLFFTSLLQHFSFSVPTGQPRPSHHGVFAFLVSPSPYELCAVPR
# Method in brief: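 P450-Glo CYP2D6 system: proluciferin substrate converted by enzyme to luciferin, read by luminescence proportional to activity. Enzyme-substrate mix with compound 10 min at room temperature, then NADPH regeneration 1 h before detection reagent.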
# [3] = target: Cytochrome P450 2C9 (Homo sapiens) (UniProt P11712); assay: Cytochrome P450 family 2 subfamily C member 9 (CYP2C9) small molecule antagonists: luciferase biochemical (cell-free) qHTS assay (AID 1645842; active means well fitted curve in the direction sought with a large enough effect in the repeat runs; an effect the other way counts as inactive or inconclusive; further: nearly all actives have a fitted effect of over 55% in size; further: potency means the concentration at half of the fitted maximal effect)
# Cytochrome P450 2C9 (Homo sapiens), sequence (P11712 whole entry, looked up): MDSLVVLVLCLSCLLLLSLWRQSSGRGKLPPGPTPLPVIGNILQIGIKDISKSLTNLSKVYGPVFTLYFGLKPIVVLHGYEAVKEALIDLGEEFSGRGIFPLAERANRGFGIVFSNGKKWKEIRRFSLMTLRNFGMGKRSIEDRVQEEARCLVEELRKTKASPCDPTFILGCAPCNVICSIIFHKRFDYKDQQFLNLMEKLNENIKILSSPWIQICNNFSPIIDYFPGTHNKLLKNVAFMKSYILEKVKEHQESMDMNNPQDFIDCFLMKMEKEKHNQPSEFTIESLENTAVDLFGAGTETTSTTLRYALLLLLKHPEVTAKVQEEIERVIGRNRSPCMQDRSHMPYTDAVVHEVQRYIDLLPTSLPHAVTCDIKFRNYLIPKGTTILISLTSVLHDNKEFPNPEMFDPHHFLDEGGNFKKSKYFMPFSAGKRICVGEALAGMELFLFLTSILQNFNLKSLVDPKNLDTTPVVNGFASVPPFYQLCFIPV
# Method in brief: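 P450-Glo CYP2C9 system: proluciferin substrate with enzyme in mix containing 0.4% BSA, 10 min at room temperature, then NADPH regeneration solution added and incubated 1 h at 37C. Detection reagent stopped reaction; luminescence read after 20 min as RLU.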
# [4] = Primary qHTS for inhibitors of nuclear receptor binding SET domain protein 2 (NSD2) in an isogenic RCH-ACV NSD2 p.E1099K mutant (9B) (AID 1645876; active means well fitted curve in the direction sought with a large enough effect; an effect the other way counts as inactive or inconclusive; further: nearly all actives have a fitted effect of over 70% in size; further: potency means the concentration at half of the fitted maximal effect)
# [5] = Cytotoxicity counterscreen for inhibitors of SARS-CoV-2 cell entry (AID 1645845); further: nearly all actives have a fitted effect of over 50% in size
# Method in brief: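 ATP-content luminescence (ATPLite 1step, 15 min RT) read after 48 h compound exposure of Expi293F cells stably expressing human ACE2; normalized to cells-only wells and media-only wells.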
# Papain (Carica papaya) = Papain (Carica papaya) (UniProt P00784); assay: Primary qHTS assay for inhibitors of the protease papain (AID 1645873; active means well fitted curve in the direction sought with a large enough effect; an effect the other way counts as inactive or inconclusive;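 further: papain turnover of Z-FR-AMC read as the AMC fluorescence gain over 10 min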)
# Papain (Carica papaya), sequence (P00784 whole entry, looked up): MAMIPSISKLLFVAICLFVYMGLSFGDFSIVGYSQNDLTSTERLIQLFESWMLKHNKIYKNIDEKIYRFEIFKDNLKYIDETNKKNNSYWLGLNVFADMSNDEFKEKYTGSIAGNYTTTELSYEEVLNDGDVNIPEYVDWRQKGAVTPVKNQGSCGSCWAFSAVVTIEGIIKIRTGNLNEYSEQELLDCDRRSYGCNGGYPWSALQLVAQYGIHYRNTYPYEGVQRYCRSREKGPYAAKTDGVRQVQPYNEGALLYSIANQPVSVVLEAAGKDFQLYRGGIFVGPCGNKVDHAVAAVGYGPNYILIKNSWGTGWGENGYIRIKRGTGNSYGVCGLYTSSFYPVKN
# [6] = target: Cytochrome P450 3A4 (Homo sapiens) (UniProt P08684); assay: Cytochrome P450 family 3 subfamily A member 4 (CYP3A4) small molecule antagonists: luciferase qHTS assay (AID 1645841; active means well fitted curve in the direction sought with a large enough effect in the repeat runs; an effect the other way counts as inactive or inconclusive; further: nearly all actives have a fitted effect of over 45% in size; further: potency means the concentration at half of the fitted maximal effect)
# Cytochrome P450 3A4 (Homo sapiens), sequence (P08684 whole entry, looked up): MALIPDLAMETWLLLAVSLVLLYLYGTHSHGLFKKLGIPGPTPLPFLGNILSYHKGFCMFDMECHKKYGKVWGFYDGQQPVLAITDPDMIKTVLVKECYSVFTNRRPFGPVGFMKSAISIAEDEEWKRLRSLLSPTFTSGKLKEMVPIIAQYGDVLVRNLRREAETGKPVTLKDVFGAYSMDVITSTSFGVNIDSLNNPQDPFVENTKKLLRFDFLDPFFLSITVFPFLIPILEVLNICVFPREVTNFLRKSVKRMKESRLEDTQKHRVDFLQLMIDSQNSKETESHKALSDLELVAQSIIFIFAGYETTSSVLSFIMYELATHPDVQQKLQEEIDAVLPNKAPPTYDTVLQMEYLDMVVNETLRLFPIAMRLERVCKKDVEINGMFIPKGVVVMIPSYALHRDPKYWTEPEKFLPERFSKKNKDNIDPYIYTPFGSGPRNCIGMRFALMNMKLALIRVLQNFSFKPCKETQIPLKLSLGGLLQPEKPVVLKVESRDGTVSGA
# Method in brief: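 Luminescent CYP3A4 activity readout: compounds plus enzyme-substrate mix 10 min at room temperature, reaction started with NADPH regenerating system for 1 h, stopped with detection reagent, read after 20 min. Ketoconazole served as control.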
# [7] = Primary qHTS to identify inhibitors of SARS-CoV-2 cell entry (AID 1645846); settings: activity change, negative = inhibition: at 57.1 µM (top of the series) unless noted; further: nearly all actives have a fitted effect of over 45% in size
# Method in brief: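 HEK293-ACE2 (Expi293F, stable hACE2), 1500 cells/well, o/n 37C; cpd 23 nL pin, 1 h; MLV-PP w/ SARS-CoV-2-S (Wuhan-Hu-1, Δ19 C-term); 48 h 37C; Bright-Glo luminescence; normalized vs S-PP and bald PP.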
# [8] = VSVG counterscreen qHTS to identify inhibitors of SARS-CoV-2 cell entry (AID 1645847); further: nearly all actives have a fitted effect of over 65% in size
# Method in brief: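 Expi293F/hACE2 cells, overnight plating; cpd 1 h, 37C/5% CO2; + VSV-G PP (MLV pseudotyping), 48 h; supernatant removed, Bright-Glo luciferase read. Norm: VSV-G PP and bald PP wells.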
smiles,measurement,setting,value
c1ccc(CN2CCNCC2)cc1,outcome,[1],inactive
same,Potency,[2],30.6 µM (active)
same,Potency,[3],inactive
same,Potency,[4],inactive
Nc1ccccc1C(=O)O,outcome,[1],inactive
same,Potency,[2],inactive
same,Potency,[3],inactive
CC(C)N(CCC(C(N)=O)(c1ccccc1)c1ccccn1)C(C)C (stereo unspecified),outcome,[1],inactive
same,Potency,[2],inactive
same,Potency,[3],inactive
same,Potency,[5],inactive
same,outcome,Papain (Carica papaya),inactive
same,Potency,[4],inactive
CCN[C@@H](C)Cc1ccccc1,outcome,[1],inactive
same,Potency,[2],6.28 µM (active)
same,Potency,[3],inactive
same,Potency,[4],inactive
NC(=O)c1cc([N+](=O)[O-])cc([N+](=O)[O-])c1,outcome,[1],inactive
same,Potency,[6],9.65 µM (active)
same,Potency,[3],inactive
same,Potency,[5],inactive
same,"activity change, negative = inhibition",[7],-10.7%
same,Potency,[4],inactive
CCN[C@@H](C)Cc1cccc(C(F)(F)F)c1,outcome,[1],inactive
same,Potency,[2],2.75 µM (active)
same,Potency,[3],inactive
same,Potency,[4],inactive
CCC1(c2ccc(N)cc2)CCC(=O)NC1=O (stereo unspecified),Potency,[2],inactive
same,Potency,[3],inactive
same,Potency,[5],inactive
same,Potency,[7],inactive
same,outcome,Papain (Carica papaya),inactive
same,Potency,[4],inactive
CN1CC[C@]23c4c5ccc(O)c4O[C@H]2[C@@H](O)CC[C@H]3[C@H]1C5,outcome,[1],inactive
same,Potency,[3],inactive
same,Potency,[4],inactive
O=P1(N(CCCl)CCCl)NCCCO1 (stereo unspecified),Potency,[2],inactive
same,Potency,[6],inactive
same,Potency,[3],inactive
same,Potency,[5],inactive
same,Potency,[7],inactive
same,outcome,Papain (Carica papaya),inactive
same,Potency,[4],inactive
C[C@H]1[C@@H]2Cc3ccc(O)cc3[C@@]1(C)CCN2C,outcome,[1],inactive
same,Potency,[2],107 µM (active)
same,Potency,[3],inactive
same,Potency,[4],inactive
CC(C)c1cccc(C(C)C)c1O,outcome,[1],inactive
same,"activity change, negative = inhibition",[7],-52.4%
same,Potency,[8],inactive
same,outcome,Papain (Carica papaya),inactive
same,Potency,[4],inactive
CC(C)(C)c1ccc(O)cc1,outcome,[1],inactive
same,"activity change, negative = inhibition",[7],-17.1%
O=[N+]([O-])O[C@H]1CO[C@H]2[C@@H]1OC[C@H]2O[N+](=O)[O-],Potency,[2],inactive
same,Potency,[6],inactive
same,Potency,[3],inactive
same,Potency,[5],inactive
same,"activity change, negative = inhibition",[7],-33.3%
same,Potency,[4],inactive
C[C@]12CC[C@H]3[C@@H](CCC4=CC(=O)CC[C@@H]43)[C@@H]1CC[C@@H]2OC(=O)CCc1ccco1,outcome,[1],inactive
same,Potency,[3],15.5 µM (active)
same,Potency,[5],inactive
same,Potency,[7],inactive
same,Potency,[4],23.7 µM (active)
CC(NC(C)(C)C)C(=O)c1cccc(Cl)c1 (stereo unspecified),Potency,[2],11 µM (active)
same,Potency,[3],inactive
same,Potency,[5],inactive
same,Potency,[7],inactive
same,"activity change, negative = inhibition",[7],-12.4%
same,outcome,Papain (Carica papaya),inactive
same,Potency,[4],inactive
c1ccc(N2CCNCC2)cc1,outcome,[1],inactive
same,Potency,[2],inactive
same,Potency,[3],inactive
same,Potency,[4],inactive
Nc1ccccc1,outcome,[1],inactive
same,Potency,[3],inactive
same,Potency,[5],inactive
same,Potency,[4],inactive
C[C@]12CC[C@@H]3c4ccc(OC(=O)N(CCCl)CCCl)cc4CC[C@H]3[C@@H]1CC[C@@H]2O,Potency,[2],inactive
same,Potency,[6],inactive
same,Potency,[3],inactive
same,Potency,[5],inactive
same,Potency,[7],inactive
O=C1CN=C(c2ccccc2)c2cc([N+](=O)[O-])ccc2N1,outcome,[1],inactive
same,Potency,[2],inactive
same,Potency,[4],inactive
COP(=S)(OC)SCN1C(=O)c2ccccc2C1=O,Potency,[2],15.5 µM (active)
same,Potency,[3],0.776 µM (active)
same,Potency,[5],inactive
same,Potency,[7],inactive
Clc1cccc(SC2CCNCC2)n1,outcome,[1],inactive
same,Potency,[4],inactive
O=c1[nH]c2ccccc2n1C1CCNCC1,outcome,[1],inactive
same,Potency,[3],inactive
same,Potency,[4],inactive
CCN(CC)CCc1c[nH]c2ccccc12,Potency,[2],5.91 µM (active)
same,Potency,[6],inactive
same,Potency,[3],inactive
O=c1oc2ccccc2c(O)c1Cc1c(O)c2ccccc2oc1=O,outcome,[1],inactive
same,Potency,[5],inactive
same,Potency,[7],inactive
same,Potency,[4],21.1 µM (active)
C[C@@H](N)[C@@H](O)c1ccccc1,outcome,[1],inactive
same,Potency,[3],inactive
same,Potency,[5],inactive
same,Potency,[7],inactive
same,Potency,[4],inactive
C=CCC1(C(C)CC)C(=O)NC(=O)NC1=O (stereo unspecified),outcome,[1],inactive
same,Potency,[3],inactive
same,Potency,[5],inactive
same,"activity change, negative = inhibition",[7],-17.9%
same,Potency,[4],inactive
ClCCN1CCCC1,outcome,[1],inactive
same,Potency,[2],inactive
same,Potency,[3],inactive
same,Potency,[4],inactive
CCCCCCCCCC(=O)O[C@H]1CC[C@H]2[C@@H]3CCC4=CC(=O)CC[C@@H]4[C@H]3CC[C@]12C,outcome,[1],inactive
same,Potency,[3],12.3 µM (active)
same,Potency,[4],inactive
CCN[C@H](C)Cc1cccc(C(F)(F)F)c1,outcome,[1],inactive
same,Potency,[2],3.16 µM (active)
same,Potency,[3],inactive
same,Potency,[4],inactive
CC(C)(C)NCC(O)c1ccccc1Cl (stereo unspecified),Potency,[2],12.3 µM (active)
same,Potency,[3],inactive
same,Potency,[5],inactive
same,Potency,[7],inactive
same,outcome,Papain (Carica papaya),inactive
same,Potency,[4],inactive
CN(C)CCc1c[nH]c2cccc(OP(=O)(O)O)c12,outcome,[1],inactive
same,Potency,[3],inactive
same,Potency,[4],inactive
O=C1OC(c2ccc(O)c(S(=O)(=O)O)c2)(c2ccc(O)c(S(=O)(=O)O)c2)c2c(Br)c(Br)c(Br)c(Br)c21,outcome,[1],inactive
same,Potency,[3],inactive
same,Potency,[5],inactive
same,Potency,[7],inactive
same,Potency,[4],inactive
C[C@]12CCC(=O)C=C1CC[C@@H]1[C@@H]2CC[C@]2(C)C(=O)CC[C@@H]12,Potency,[2],inactive
same,Potency,[6],inactive
same,Potency,[3],inactive
same,Potency,[5],inactive
same,Potency,[7],inactive
CC(Cc1ccccc1)NCCn1cnc2c1c(=O)n(C)c(=O)n2C (stereo unspecified),outcome,[1],inactive
same,Potency,[2],7.01 µM (active)
same,Potency,[3],inactive
same,Potency,[4],inactive
COc1cc(CC(C)N)cc(OC)c1OC (stereo unspecified),Potency,[2],30.6 µM (active)
same,Potency,[3],inactive
CCC1(c2ccccc2)C(=O)N(COC)C(=O)N(COC)C1=O,outcome,[1],inactive
same,Potency,[2],inactive
same,Potency,[3],inactive
same,Potency,[4],inactive
CNC(C)(C)Cc1ccccc1,outcome,[1],inactive
same,Potency,[3],inactive
same,Potency,[5],inactive
same,Potency,[7],inactive
same,Potency,[4],inactive
O=C(N/N=C/c1ccc([N+](=O)[O-])o1)c1cc([N+](=O)[O-])cc([N+](=O)[O-])c1O,Potency,[2],0.617 µM (active)
same,Potency,[3],inactive
